From PubChem BioAssay
The source made the active and inactive calls.

What was measured:
[1] = tested on: Human papillomavirus type 1a protein E7 (residues 44-93); assay: HPV1a E7 fragment binders on microarrays, primary screen, biochemical, small-molecule microarray, residues 44-93, 635 nm fluorescence (AID 1108); settings: small-molecule microarray binding, fluorescence 635 nm; higher = more signal;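 note: E7 fragment applied at 1 µg/mL in TBST for 1 h at 4 C; score combines spot fluorescence with its signal to noise ratio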
[2] = modulators of HCV replicon luciferase signal, primary screen, HCV replication inhibitor project, Huh7 cells, luciferase reporter (AID 1109); settings: 48 h, higher = more signal;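 note: huh7 hepatoma cells harbouring a luciferase neomycin HCV replicon reporter; luciferase luminescence as measure of HCV replicon replication; test concentration not given here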
[3] = biological target: Left-right determination factor 2 (Homo sapiens) (UniProt O00292); assay: LEFTY2 binders on small-molecule microarrays, primary screen, biochemical, small-molecule microarray, 635 nm fluorescence scan (AID 1110); settings: LEFTY2 binding, higher = more signal
Chain of Left-right determination factor 2 (Homo sapiens) (O00292 whole entry, looked up): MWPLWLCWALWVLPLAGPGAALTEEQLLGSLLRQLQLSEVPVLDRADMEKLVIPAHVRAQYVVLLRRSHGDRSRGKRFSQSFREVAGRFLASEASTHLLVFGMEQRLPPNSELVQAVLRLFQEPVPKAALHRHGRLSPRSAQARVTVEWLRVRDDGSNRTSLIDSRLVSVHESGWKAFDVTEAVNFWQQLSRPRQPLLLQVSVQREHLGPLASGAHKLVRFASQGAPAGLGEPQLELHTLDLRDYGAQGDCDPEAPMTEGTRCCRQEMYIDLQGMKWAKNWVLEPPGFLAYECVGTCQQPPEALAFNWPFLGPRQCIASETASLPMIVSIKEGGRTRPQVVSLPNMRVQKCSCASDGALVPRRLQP

[4] = biological target: Calmodulin-1 (Homo sapiens) (UniProt P0DP23); assay: CALM1 binders on microarrays, EGTA buffer, profiling panel, biochemical, small-molecule microarray, Cy5-labelled CALM1 (AID 1111); settings: Cy5-CALM1 binding fluorescence, higher = more signal;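 note: labelled calmodulin applied in Tris saline Tween buffer holding calcium plus EGTA and DTT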
[5] = biological target: Calmodulin-1 (Homo sapiens) (UniProt P0DP23); assay: calcium-bound CALM1 binders on microarrays, profiling panel, artefact control for SMM control-protein annotation, biochemical, small-molecule microarray, Cy5-labelled CALM1, plus calcium (AID 1112); settings: Cy5-CALM1 binding fluorescence, higher = more signal;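 note: score merges spot fluorescence with signal to noise from triplicate slides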
[6] = small-molecule microarray binders of probe aWnt5a, primary screen, biochemical, biotinylated probe, 635/667 nm fluorescence (AID 1113); settings: higher = more signal;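 note: score merges 667 nm fluorescence intensity with signal-to-noise per printed feature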
[7] = small-molecule microarray binders of probe aShh, primary screen, biochemical, biotinylated probe, 635/667 nm fluorescence (AID 1114); settings: higher = more signal;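 note: probe is biotin-labelled aShh protein from a stem cell growth factor screen; measures binding of labelled protein to compounds printed on the slide; score merges feature fluorescence at 667 nm with signal-to-noise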
[8] = small-molecule microarray binders of probe aNog, primary screen, biochemical, biotinylated probe, 635/667 nm fluorescence (AID 1115); settings: higher = more signal;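 note: probe is biotinylated aNog protein used at 0.15 µg/mL for 1 h at 4 C; z-score combines 667 nm fluorescence of each spot with its signal to noise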
[9] = biological target: Torsin-1A-interacting protein 1 (Homo sapiens) (UniProt Q5JTV8); assay: LAP1 binders from COS7 cell lysate, primary screen, small-molecule microarray, 635/667 nm fluorescence (AID 1116); settings: COS7-hLAP1 lysate binding, 635 nm fluorescence, higher = more signal
Chain of Torsin-1A-interacting protein 1 (Homo sapiens) (Q5JTV8 whole entry, looked up): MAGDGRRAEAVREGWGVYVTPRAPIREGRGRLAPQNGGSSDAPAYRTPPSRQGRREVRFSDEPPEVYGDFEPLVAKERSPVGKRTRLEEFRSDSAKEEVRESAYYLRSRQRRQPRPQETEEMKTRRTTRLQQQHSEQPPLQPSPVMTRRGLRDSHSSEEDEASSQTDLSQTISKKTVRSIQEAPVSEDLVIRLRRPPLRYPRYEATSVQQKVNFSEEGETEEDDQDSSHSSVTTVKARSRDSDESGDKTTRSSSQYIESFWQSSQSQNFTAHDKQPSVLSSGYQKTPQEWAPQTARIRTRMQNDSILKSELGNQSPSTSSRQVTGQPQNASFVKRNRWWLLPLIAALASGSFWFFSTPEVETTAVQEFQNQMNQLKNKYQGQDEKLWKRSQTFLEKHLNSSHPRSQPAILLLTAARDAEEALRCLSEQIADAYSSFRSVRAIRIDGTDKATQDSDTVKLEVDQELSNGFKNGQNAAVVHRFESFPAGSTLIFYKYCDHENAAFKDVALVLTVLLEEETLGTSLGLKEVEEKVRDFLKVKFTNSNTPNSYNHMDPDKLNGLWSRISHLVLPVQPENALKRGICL

[10] = biological target: Alpha-bungarotoxin (Bungarus multicinctus) (UniProt P60615); assay: alpha-bungarotoxin binders on microarray, profiling panel, artefact control for SMM control protein annotation, biochemical, small-molecule microarray, Alexa647 label, 635/667 nm fluorescence (AID 1117); settings: alpha-BTX-A647 binding fluorescence, higher = more signal
Chain of Alpha-bungarotoxin (Bungarus multicinctus) (P60615 whole entry, looked up): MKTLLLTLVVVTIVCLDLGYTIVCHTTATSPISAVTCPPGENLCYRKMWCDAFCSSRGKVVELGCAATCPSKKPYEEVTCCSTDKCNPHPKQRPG

[11] = biological target: Albumin (Bos taurus) (UniProt P02769); assay: bovine serum albumin binders on microarray, profiling panel, artefact control for SMM control protein annotation, biochemical, small-molecule microarray, Alexa647 label, 635/667 nm fluorescence (AID 1118); settings: BSA-A647 binding, fluorescence 635 nm, higher = more signal;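 note: score merges 667 nm emission intensity and signal-to-noise per printed compound spot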
Chain of Albumin (Bos taurus) (P02769 whole entry, looked up): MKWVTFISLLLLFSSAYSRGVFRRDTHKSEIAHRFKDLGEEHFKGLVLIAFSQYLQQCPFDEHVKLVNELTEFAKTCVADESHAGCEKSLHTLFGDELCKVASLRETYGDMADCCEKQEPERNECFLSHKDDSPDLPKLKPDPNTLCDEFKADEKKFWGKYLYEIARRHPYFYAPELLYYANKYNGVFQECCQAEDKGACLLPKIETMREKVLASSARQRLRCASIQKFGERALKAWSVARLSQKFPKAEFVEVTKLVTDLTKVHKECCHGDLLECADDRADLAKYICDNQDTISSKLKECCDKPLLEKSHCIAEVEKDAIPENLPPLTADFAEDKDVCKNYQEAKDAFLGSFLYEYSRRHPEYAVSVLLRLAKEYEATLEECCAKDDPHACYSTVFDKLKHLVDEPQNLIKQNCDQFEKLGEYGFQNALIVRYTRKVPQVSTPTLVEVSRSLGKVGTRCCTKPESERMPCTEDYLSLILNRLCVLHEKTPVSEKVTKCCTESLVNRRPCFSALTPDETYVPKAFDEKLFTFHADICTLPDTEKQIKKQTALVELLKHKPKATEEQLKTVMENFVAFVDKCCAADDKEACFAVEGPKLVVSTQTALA

[12] = small-molecule microarray binders of probe aXIP, primary screen, biochemical, NeuroSMM set, 635/667 nm fluorescence (AID 1119); settings: higher = more signal, called active from +8 up or from −8 down;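 note: probe is the protein aXip251-270 applied at 1 µg/mL to compound-printed slides; binding of probe to printed compounds measured as 667 nm fluorescence plus signal to noise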
[13] = small-molecule binders of probe aNOTCH3, primary screen, biochemical, small-molecule microarray, 635/667 nm fluorescence (AID 1120); settings: higher = more signal;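 note: probe is a biotin-tagged antibody raised against NOTCH3 rather than NOTCH3 protein; score merges spot fluorescence near 667 nm with spot signal to noise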
[14] = small-molecule binders of probe aNOTCH2, primary screen, biochemical, small-molecule microarray, 635/667 nm fluorescence (AID 1121); settings: higher = more signal;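 note: score merges feature fluorescence read at 667 nm with its signal to noise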
[15] = biological target: Carbonic anhydrase 2 (Homo sapiens) (UniProt P00918); assay: CAII small-molecule binders, profiling panel, biochemical, small-molecule microarray, Alexa647-labelled CAII (AID 1122); settings: CAII-A647 binding fluorescence, higher = more signal
[16] = COS7 lysate on small-molecule microarray, probe aHis, 635 nm (AID 1123); settings: COS7 cell lysate, fluorescence, higher = more signal;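 note: z-score combines 667nm fluorescence intensity with signal-to-noise per printed compound spot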
[17] = compound binding in COS7 lysate, probe aLAP1, primary screen, cell lysate, small-molecule microarray (AID 1124); settings: probe aLAP1, fluorescence, higher = more signal;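 note: lysate comes from COS7 cells expressing LAP1 and is applied at 0.3 µg/mL; score merges spot fluorescence near 667 nm with signal-to-noise over triplicate slides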
[18] = tested on: Sam68 (KHDRBS1); assay: Sam68 small-molecule binders, primary screen, biochemical, small-molecule microarray, 635 nm fluorescence (AID 1125); settings: small-molecule microarray binding, higher = more signal;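 note: score merges 667 nm channel intensity with signal to noise over triplicate slides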
[19] = tested on: Chordin-like protein 2 (CHRDL2); assay: CHRDL2 small-molecule binders, primary screen, biochemical, small-molecule microarray, 635 nm fluorescence (AID 1126); settings: small-molecule microarray binding, fluorescence 635 nm; higher = more signal;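 note: printed compound slides probed with Chrdl2 protein at 4 µg/mL for 1 h at 4 C; score merges 667 nm emission intensity with signal to noise over three replicate slides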
[20] = biological target: Concanavalin-A (Canavalia ensiformis) (UniProt P02866); assay: ConA small-molecule binders, primary screen, artefact control for SMM control protein annotation, biochemical, small-molecule microarray, Alexa647 label, 635 nm (AID 1127); settings: ConA-A647 binding fluorescence, higher = more signal;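 note: z combines 667 nm emission intensity with signal-to-noise across three replicate slides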
Chain of Concanavalin-A (Canavalia ensiformis) (P02866 whole entry, looked up): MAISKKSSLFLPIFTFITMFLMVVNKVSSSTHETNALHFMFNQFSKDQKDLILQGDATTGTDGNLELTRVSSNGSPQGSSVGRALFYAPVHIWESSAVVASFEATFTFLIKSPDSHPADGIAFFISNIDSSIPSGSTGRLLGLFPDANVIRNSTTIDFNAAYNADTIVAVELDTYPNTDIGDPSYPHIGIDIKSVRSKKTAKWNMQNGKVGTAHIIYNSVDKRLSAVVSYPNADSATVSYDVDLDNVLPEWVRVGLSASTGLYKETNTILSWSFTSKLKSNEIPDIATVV

| SMILES | composite z-score [1] | z-score [2] | composite z-score [3] | composite z-score [4] | composite z-score [5] | composite z-score [6] | composite z-score [7] | composite z-score [8] | composite z-score [9] | composite z-score [10] | composite z-score [11] | composite Z-score [12] | composite z-score [13] | composite z-score [14] | composite z-score [15] | composite z-score [16] | composite z-score [17] | composite z-score [18] | composite z-score [19] | composite z-score [20] |
| --- | --- | --- | --- | --- | --- | --- | --- | --- | --- | --- | --- | --- | --- | --- | --- | --- | --- | --- | --- | --- |
| CCOC(=O)C1=CC[C@@H](c2ccccc2)N(S(=O)(=O)C[Si](C)(C)C)[C@H]1c1ccccc1 | 1.38 | -0.61 | 0.618 | 1.36 | 0.391 | 0.105 | -0.2 | 0.509 | 1.02 | 1.02 | 0.873 | -0.17 (inactive) | 0.138 | -0.0079 | 0.605 | 1.27 | -0.203 | 1.34 | 0.302 | 1.02 |
| O=C1C2C=CC(C(O)c3cccc(O)c3)N(Nc3ccccc3F)C2C(=O)N1c1ccccc1 (stereo not given) | 0.623 | -2.21 | -0.31 | -0.325 | -0.607 | -0.0425 | 0.656 | -0.261 | -0.165 | -0.234 | 0.92 | -0.539 (inactive) | 0.025 | -0.141 | 0.756 | -0.0811 | -0.841 | 0.664 | -0.406 | 0.0597 |
| C=C(COC)C(=O)CC[C@@H](OC(=O)c1cccnc1)c1cccc(OCCO)c1 | 0.743 | -1.64 | -0.116 | -0.725 | -0.89 | -0.0731 | 0.0121 | 1.09 | 0.295 | -0.101 | 0.0464 | -0.239 (inactive) | 0.158 | -0.107 | 0.75 | 0.148 | -0.292 | 0.804 | 0.423 | -0.095 |
| COCCOC(=O)N1C(=O)[C@@]2(c3cc(C#CC4=CCCCC4)ccc31)[C@H](c1ccc(OCCO)cc1)N1[C@H](c3ccccc3)[C@H](c3ccccc3)OC(=O)[C@H]1[C@@H]2C(=O)N1CCCCCCC1 | 0.67 | -1.13 | 0.853 | 0.643 | 0.758 | 0.267 | 1.44 | 1.33 | 1.91 | 1.9 | 0.263 | 2 (inactive) | 0.809 | 0.0784 | 0.623 | 2.41 | 0.903 | 1.3 | 0.91 | 1.11 |
| CC1CC/C=C\[C@H]2OC34C=CCN(CCN5CCOCC5)C(=O)[C@H]3N(CCCCCCO)C(=O)[C@@H]4C2C(=O)O1 (stereo not given in full) | -1.14 | -0.709 | -1.12 | -0.482 | -0.42 | -0.232 | -0.154 | -0.305 | -0.933 | -0.307 | -0.0754 | 0.446 (inactive) | -0.438 | -0.14 | 0.864 | -0.686 | -0.362 | -0.715 | -0.756 | -1.53 |
| COc1ccc([Si](C)(C)[C@H]2[C@H](CCn3cc([C@H](O)c4ccccc4)nn3)O[C@@]3(C(=O)N(c4ccccc4)c4ccccc43)[C@@H]2C)cc1 | 0.323 | -2.91 | -0.202 | -0.0353 | 0.82 | -0.1 | -0.2 | -0.143 | -0.179 | 0.0509 | 0.121 | -0.112 (inactive) | -0.0879 | -0.156 | -0.102 | -0.337 | -0.075 | 0.0941 | -0.201 | 0.173 |
